High-throughput results from PubChem.
Compounds with a hit are over-represented: about 7.5% of the library has one in this group of screens.
ELG1 genotox = genotoxicity induction in ELG1-luciferase HEK293T cells. 1.3% of 330,000 active. Potency, µM (titrated, usually from 46 µM), for inactives: at the top dose activity change, positive = activation, hits mostly activators. HEK293T ELG1-luciferase reporter, luminescence, 16 h; also: % of control where 0% means no effect; nearly all actives have a fitted effect of over 60% in size
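Quantitative HTS format in 1536-well plates. HEK293T ELG1-luciferase reporter cells receive test compound and are incubated 16 hr at 37 °C, 5% CO2; ONE-Glo added, 30 min room temperature, then luminescence read.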
NPC1 promoter act = activates the NPC1 promoter | Huh7 NPC1 promoter luciferase reporter, 24 h | 2.4% of 320,000 active | AID 485313 | Potency, µM (highest dose often 9.22 µM), for the others: top-dose activation, hits mostly activators; also: % of control where 0% means no effect; nearly all actives have a fitted effect of over 60% in size
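Compounds in DMSO were transferred onto Huh7 NPC1-luciferase reporter cells pre-incubated 2 h; after 24 h at 37 °C, Amplite reagent was dispensed and luminescence recorded 10 min later.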
SMN2 splice enh = increases expression of the SMN2 splice variant; HEK293 SMN2-luciferase splicing reporter, luminescence, 30-36 h; Potency, µM (highest dose often 46.1 µM), inactives show at the highest dose activity change, positive = activation, actives largely listed as activators; 2.8% of 210,000 active; AID 1458; also: % of control where 0% means no effect; nearly all actives have a fitted effect of over 55% in size
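qHTS luciferase splicing reporter: luminescence rises when SMN2 exon 7 is included in transfected HEK293 cells. Compound exposure lasted 30-36 h at 37C, with 4.5 mM final sodium butyrate as control, followed by a ONE-Glo read.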
Rab9 prom act = activates the Rab9 promoter; Huh7 Rab9 promoter-luciferase reporter, luminescence, 24 h; Potency, µM (top dose mostly 9.22 µM), without a hit: top-dose activation, negative = inhibition, actives largely listed as activators; 2.8% of 320,000 active; AID 485297; also: % of control where 0% means no effect; nearly all actives have a fitted effect of over 60% in size
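Quantitative HTS format; Huh7 Rab9-luciferase reporter cells (1500/well) receive compound 2 h post-plating, incubate 24 h at 37 °C, then get luciferase reagent for 10 min before luminescence reading.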
FLuc counter = counter-screen for miR-21 project: firefly luciferase inhibitors or activators; P08659; purified FLuc, Km substrates, luminescence inhibition; Potency, µM (series often up to 57.5 µM), inactives show top-dose activity change, negative = inhibition, most hits filed as inhibitors; 6.9% of 360,000 active; AID 588342;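 also: plate controls were vehicle for no effect and reference inhibitor for full effect; nearly all actives have a fitted effect of over 55% in size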
Target sequence (P08659 whole entry, looked up): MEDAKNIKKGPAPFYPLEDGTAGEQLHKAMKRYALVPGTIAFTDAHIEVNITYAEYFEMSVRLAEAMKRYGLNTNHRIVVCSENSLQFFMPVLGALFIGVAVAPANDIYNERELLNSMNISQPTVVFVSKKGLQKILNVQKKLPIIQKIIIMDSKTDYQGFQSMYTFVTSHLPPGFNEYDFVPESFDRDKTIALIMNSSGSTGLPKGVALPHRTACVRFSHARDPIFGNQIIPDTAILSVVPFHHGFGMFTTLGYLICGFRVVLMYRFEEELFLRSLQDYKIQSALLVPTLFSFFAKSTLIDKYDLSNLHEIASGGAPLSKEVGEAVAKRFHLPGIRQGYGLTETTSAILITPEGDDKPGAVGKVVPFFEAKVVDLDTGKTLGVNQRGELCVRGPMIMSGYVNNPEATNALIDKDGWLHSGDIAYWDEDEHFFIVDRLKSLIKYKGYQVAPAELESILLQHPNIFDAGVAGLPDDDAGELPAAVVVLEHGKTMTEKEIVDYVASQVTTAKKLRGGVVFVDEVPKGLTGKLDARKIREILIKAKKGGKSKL
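Biochemical qHTS of compounds, final roughly 60 µM downward over six points, against 10 nM purified firefly luciferase using Km concentrations of substrates (10 uM D-luciferin, 10 uM ATP) in Tris acetate pH 7.5 buffer; luminescence output.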
Active calls of the source: *; [ ] = dose if it differs, or a comment. Calls follow the shape of the dose curve; as a rule, active = well fitted curve in the direction sought with a large enough effect; inconclusive = small, poorly fitted or top-dose-only effect, or another doubt; inactive = no such curve, though single readings can be large; an effect the other way counts as inactive or inconclusive. Potency is read from the fitted curve at half-maximal effect.

Results for Cc1ccc(NC(=S)N/N=C/c2c(C)[nH]c3ccccc23)cc1 ?
ELG1 genotox: 1%; NPC1 promoter act: 0%; SMN2 splice enh: -27%; Rab9 prom act: -1%; FLuc counter: 19µM*

Results for CCC(=O)N1c2ccccc2NC2=C(C(=O)CC(C)(C)C2)C1c1ccc(O)c(OC)c1 (stereo not given) ?
ELG1 genotox: 0%; NPC1 promoter act: -3%; Rab9 prom act: 0%; FLuc counter: -2%

Results for Cc1ccc(C(=O)NNC(=O)c2nn(-c3ccc(F)cc3)ccc2=O)cc1 ?
ELG1 genotox: 1%; NPC1 promoter act: -1%; Rab9 prom act: -6%; FLuc counter: 15µM*

How did Cc1cccc(N2CCN(C(=O)c3cnn(-c4ccccc4)c3C3CCN(C(=O)OC(C)(C)C)CC3)CC2)c1C do in these assays?
FLuc counter: 0%

What do the screens show for `O=C(Nc1ncc2c(n1)-c1ccccc1CC2)c1cccs1`?
ELG1 genotox: 1%; NPC1 promoter act: 15%; SMN2 splice enh: -5%; Rab9 prom act: 20%; FLuc counter: 19µM*

How did CCCCOc1ccccc1NC(=O)Cn1c(-c2cncs2)nc2ccccc21 do in these assays?
SMN2 splice enh: 0%; FLuc counter: -18%

How did Cc1cccc(NC(=O)c2sc3nc(N)c(C#N)cc3c2N)c1 do in these assays?
ELG1 genotox: inconclusive; NPC1 promoter act: 2.8µM*; SMN2 splice enh: 16µM*; Rab9 prom act: 2.5µM*; FLuc counter: 9.5µM*

Results for CCCSc1nn2c(=O)c3ccccc3nc2s1 ?
ELG1 genotox: 2.9µM*; NPC1 promoter act: 4µM*; SMN2 splice enh: 35µM*; Rab9 prom act: 2µM*; FLuc counter: 7.6µM*

How did CCCCn1c(SCc2nc3ccccc3s2)nc2ccccc2c1=O do in these assays?
ELG1 genotox: 7%; NPC1 promoter act: -2%; SMN2 splice enh: -49%; Rab9 prom act: -4%; FLuc counter: -1%

Results for COc1ccc(CN(C(=O)c2ccc(-c3ccccc3)[nH]2)C(C(=O)NCC2CCCO2)c2ccc(C)o2)cc1 (stereo not given) ?
ELG1 genotox: -9%; NPC1 promoter act: -6%; SMN2 splice enh: -16%; Rab9 prom act: 0%; FLuc counter: -2%

Results for COc1cc(O)c2c(=O)c3c(O[C@H]4O[C@@H](CO)[C@H](O)[C@@H](O)[C@@H]4O)ccc(O)c3oc2c1 ?
ELG1 genotox: 1%

What do the screens show for `Nc1c(-c2ccc(Cl)cc2)cnn1-c1cccc([N+](=O)[O-])c1`?
ELG1 genotox: 15%; NPC1 promoter act: 29%; SMN2 splice enh: -4%; Rab9 prom act: inconclusive; FLuc counter: 15µM*

How did O=C(/C=C/Nc1ccccc1)c1ccc(Cl)cc1Cl do in these assays?
ELG1 genotox: 0.92µM*; NPC1 promoter act: 0.35µM*; Rab9 prom act: 0.5µM*; FLuc counter: 0.38µM*

Results for COc1ccccc1/C=C(\C#N)C(=O)c1cccn1C ?
ELG1 genotox: 0%; NPC1 promoter act: -5%; Rab9 prom act: 2%; FLuc counter: 11µM*

Results for CC(=O)c1c(C)[nH]c(C(=O)Nc2ccc(C)cn2)c1C ?
ELG1 genotox: inconclusive; NPC1 promoter act: 0.71µM*; SMN2 splice enh: 0.79µM*; Rab9 prom act: 0.25µM*; FLuc counter: 0.43µM*

Results for Cn1c(N)c(C(=O)CSc2nnc(C3CC3)n2-c2ccccc2)c(=O)n(C)c1=O ?
ELG1 genotox: 3%; NPC1 promoter act: 0%; Rab9 prom act: -8%; FLuc counter: -2%

Results for CC(NC(=O)CN(c1cccc(C(F)(F)F)c1)S(C)(=O)=O)c1ccccc1 (stereo not given) ?
ELG1 genotox: -6%; NPC1 promoter act: -6%; Rab9 prom act: 6%; FLuc counter: -1%

Results for O=C1CCC(C(=O)Nc2ccc(Cl)cc2)N1 (stereo not given) ?
ELG1 genotox: 2%; NPC1 promoter act: -3%; Rab9 prom act: 9%; FLuc counter: 7%

What do the screens show for `O=C(O)CCSC1CC(=O)N(c2ccccc2)C1=O` (stereo not given)?
ELG1 genotox: 1%; NPC1 promoter act: 1%; Rab9 prom act: 3%; FLuc counter: -2%

Results for CCOC(=O)C1CCCN(C(=O)CCCn2nnnc2CN2CCC(C)CC2)C1 (stereo not given) ?
ELG1 genotox: 0%; NPC1 promoter act: -2%; Rab9 prom act: -3%; FLuc counter: 0%

Results for Cc1cc(/C=C2\SC(=O)NC2=O)c(C)n1-c1ccc(N(C)C)cc1 ?
ELG1 genotox: 12%; NPC1 promoter act: 17%; Rab9 prom act: 14%; FLuc counter: -3%

Results for COc1cccc(NC(=O)CN(C)C(=O)c2cc(-c3ccc(C)o3)nc3ccccc23)c1 ?
ELG1 genotox: -5%; NPC1 promoter act: 5%; Rab9 prom act: 0%; FLuc counter: 11µM*

How did Nc1ccc(C(=O)N2CCN(S(=O)(=O)c3ccc(Cl)s3)CC2)cc1[N+](=O)[O-] do in these assays?
ELG1 genotox: 4%; NPC1 promoter act: -4%; Rab9 prom act: 2%; FLuc counter: 12%

Results for COc1cccc(C(=O)Nc2ccc(NC(=O)C3CC3)cn2)c1 ?
ELG1 genotox: inconclusive; NPC1 promoter act: 2µM*; SMN2 splice enh: 43%; Rab9 prom act: 3.2µM*; FLuc counter: 7.6µM*

Results for CC(C)c1ccc(NC(=O)[C@H]2CSCN2C(=O)[C@@H]2CCC(=O)N2)cc1 ?
ELG1 genotox: 7%; NPC1 promoter act: 0%; Rab9 prom act: 4%; FLuc counter: inconclusive

How did N#Cc1ccc(COc2ccc(CCO)cc2-n2nc3ccccc3n2)cc1 do in these assays?
ELG1 genotox: -8%; NPC1 promoter act: 3%; SMN2 splice enh: -6%; Rab9 prom act: 4%; FLuc counter: -4%

What do the screens show for `Cc1c(N/C=C/C(=O)c2cccs2)c(=O)n(-c2ccccc2)n1C`?
ELG1 genotox: 4%; NPC1 promoter act: -3%; SMN2 splice enh: 11%; Rab9 prom act: -4%; FLuc counter: inconclusive

How did O=C(CSc1ccc(-c2nc3ccccc3[nH]2)cn1)Nc1ccc2c(c1)OCCO2 do in these assays?
ELG1 genotox: 10%; NPC1 promoter act: 27%; SMN2 splice enh: 17%; Rab9 prom act: inconclusive; FLuc counter: inconclusive

How did CCOC(=O)c1cnn(C)c1NC(=O)c1ccc([N+](=O)[O-])cc1 do in these assays?
ELG1 genotox: 0%; NPC1 promoter act: -5%; Rab9 prom act: -1%; FLuc counter: 2%

How did O=C(O/N=C1/CCSc2ccccc21)c1ccc(F)cc1 do in these assays?
ELG1 genotox: 0%; NPC1 promoter act: 7%; SMN2 splice enh: -21%; Rab9 prom act: -1%; FLuc counter: 0.34µM*

How did COc1ccc(C(=O)NC2CCSc3ccccc32)cc1S(=O)(=O)N1CCOCC1 (stereo not given) do in these assays?
ELG1 genotox: 26%; NPC1 promoter act: 0%; Rab9 prom act: 0%; FLuc counter: -17%

Results for O=C(Nc1cccc(-c2nc3ccccc3o2)c1)c1cccnc1 ?
ELG1 genotox: -6%; NPC1 promoter act: -1%; SMN2 splice enh: -35%; Rab9 prom act: -1%; FLuc counter: inconclusive
